In PubChem BioAssay (EPA / NIEHS):
Results filed as inconclusive are left out. Active and inactive are the calls of the source. Rule for the calls, unless noted: active = hit-call score of the fitted dose curve at least 0.9, where 1 is the maximum; inconclusive = response in the unintended direction; inactive = score below 0.9.

Columns and labels:
[1] = read-out: Intercellular Adhesion Molecule 1 (ICAM1), ICAM1 (gene 3383); assay: BSK_3C_ICAM1: BioMAP Diversity Plus: 3C Assay for Intercellular Adhesion Molecule 1 (ICAM1) Biomarker Activity (AID 2283003; active = hit-call score of the fitted dose curve at least 0.9, where 1 is the maximum; inactive = score below 0.9); details: primary human endothelial cells (HUVEC); actives raise or lower the signal
How it was run: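 HUVEC primary cells stimulated under 3C conditions; ICAM1 measured by ELISA 24 h after compound dosing. Curves fitted bidirectionally against the DMSO baseline. Overt cytotoxicity checked by SRB staining of parallel cultures.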

[2] = biological target: human Retinoid X Receptor beta (RXRb), RXRB (gene 6257) (UniProt P28702); assay: ATG_RXRb_TRANS: Attagene TRANS-FACTORIAL HepG2 Assay for human Retinoid X Receptor beta (RXRb) (AID 2283013)
human Retinoid X Receptor beta (RXRb), RXRB (gene 6257), sequence (P28702 whole entry, looked up, the tested form may be a part): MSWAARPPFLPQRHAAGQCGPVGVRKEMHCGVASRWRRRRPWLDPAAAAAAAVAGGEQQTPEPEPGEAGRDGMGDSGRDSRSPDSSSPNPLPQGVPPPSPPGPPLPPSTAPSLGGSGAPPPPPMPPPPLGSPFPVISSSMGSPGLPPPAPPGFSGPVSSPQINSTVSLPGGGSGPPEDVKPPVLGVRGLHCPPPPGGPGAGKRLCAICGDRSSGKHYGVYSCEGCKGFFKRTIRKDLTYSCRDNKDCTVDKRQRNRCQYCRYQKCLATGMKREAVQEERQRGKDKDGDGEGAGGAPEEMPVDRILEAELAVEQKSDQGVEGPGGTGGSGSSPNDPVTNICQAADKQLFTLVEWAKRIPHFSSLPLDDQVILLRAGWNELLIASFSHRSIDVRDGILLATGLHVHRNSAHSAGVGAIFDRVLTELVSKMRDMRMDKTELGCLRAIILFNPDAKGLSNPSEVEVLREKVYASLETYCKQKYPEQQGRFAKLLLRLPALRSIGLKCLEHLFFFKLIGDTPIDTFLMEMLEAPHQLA
How it was run: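 HepG2 cells were transiently transfected with multiplexed GAL4-UAS reporters and a chimeric RXRb-Gal4 construct, then exposed for 24 h. Reporter mRNA was quantified by RT-PCR, FAM labeling, HpaI digestion and capillary electrophoresis; gain of signal was scored against DMSO.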

[3] = biological target: Peroxisome proliferator-activated receptor gamma (Homo sapiens) (UniProt P37231); assay: ATG_PPARg_TRANS: Attagene TRANS-FACTORIAL HepG2 Assay for human Peroxisome Proliferator-activated Receptor-gamma (PPARg) (AID 2283007)
Peroxisome proliferator-activated receptor gamma (Homo sapiens), sequence (P37231 whole entry, looked up, the tested form may be a part): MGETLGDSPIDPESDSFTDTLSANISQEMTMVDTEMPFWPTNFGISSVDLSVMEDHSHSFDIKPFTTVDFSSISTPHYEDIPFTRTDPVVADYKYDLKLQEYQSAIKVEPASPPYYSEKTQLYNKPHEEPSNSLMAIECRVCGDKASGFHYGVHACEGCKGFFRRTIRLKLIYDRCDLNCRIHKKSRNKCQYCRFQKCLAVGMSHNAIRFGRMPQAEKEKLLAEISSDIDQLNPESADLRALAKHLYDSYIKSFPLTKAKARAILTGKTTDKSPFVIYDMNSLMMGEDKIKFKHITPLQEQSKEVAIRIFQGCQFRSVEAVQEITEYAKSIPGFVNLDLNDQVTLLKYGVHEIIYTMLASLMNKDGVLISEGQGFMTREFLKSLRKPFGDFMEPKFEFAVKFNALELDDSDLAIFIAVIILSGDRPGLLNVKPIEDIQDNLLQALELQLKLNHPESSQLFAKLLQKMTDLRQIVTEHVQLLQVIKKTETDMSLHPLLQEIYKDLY
How it was run: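 Transient transfection of HepG2 with GAL4-UAS-driven reporter units; chemical dosing 24 h; total RNA → oligo(dT) RT → PCR with reporter primers → 6-FAM primer extension → HpaI digest 2 h 37 C → capillary electrophoresis. Positive direction vs DMSO.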

[4] = biological target: Nuclear receptor subfamily 1 group I member 2 (Homo sapiens) (UniProt O75469); assay: ATG_PXR_TRANS: Attagene TRANS-FACTORIAL HepG2 Assay for human Pregnane X Receptor (PXR) (AID 2283008)
Nuclear receptor subfamily 1 group I member 2 (Homo sapiens), sequence (O75469 whole entry, looked up, the tested form may be a part): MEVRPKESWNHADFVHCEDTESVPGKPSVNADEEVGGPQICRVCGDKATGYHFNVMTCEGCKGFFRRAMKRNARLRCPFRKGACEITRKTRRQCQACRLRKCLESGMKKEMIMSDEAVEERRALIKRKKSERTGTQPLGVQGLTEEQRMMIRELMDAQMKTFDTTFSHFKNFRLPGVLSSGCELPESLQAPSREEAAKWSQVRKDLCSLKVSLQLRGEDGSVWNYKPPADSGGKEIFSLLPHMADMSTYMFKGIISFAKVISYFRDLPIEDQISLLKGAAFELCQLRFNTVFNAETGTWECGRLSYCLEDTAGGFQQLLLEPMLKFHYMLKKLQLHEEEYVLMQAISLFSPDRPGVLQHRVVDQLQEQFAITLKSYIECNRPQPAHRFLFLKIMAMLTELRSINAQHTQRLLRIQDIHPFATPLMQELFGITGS
How it was run: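 Read-out is fluorescence of labelled reporter cDNA fragments separated by capillary electrophoresis after RT-PCR and HpaI digestion. Source: HepG2 cells carrying PXR-GAL4/UAS reporter constructs, treated 24 h; activity fitted upward relative to DMSO.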

[5] = biological target: Retinoic acid receptor RXR-alpha (Homo sapiens) (UniProt P19793); assay: ATG_RXRa_TRANS: Attagene TRANS-FACTORIAL HepG2 Assay for human Retinoid X Receptor alpha (RXRa) (AID 2283012)
Retinoic acid receptor RXR-alpha (Homo sapiens), sequence (P19793 whole entry, looked up, the tested form may be a part): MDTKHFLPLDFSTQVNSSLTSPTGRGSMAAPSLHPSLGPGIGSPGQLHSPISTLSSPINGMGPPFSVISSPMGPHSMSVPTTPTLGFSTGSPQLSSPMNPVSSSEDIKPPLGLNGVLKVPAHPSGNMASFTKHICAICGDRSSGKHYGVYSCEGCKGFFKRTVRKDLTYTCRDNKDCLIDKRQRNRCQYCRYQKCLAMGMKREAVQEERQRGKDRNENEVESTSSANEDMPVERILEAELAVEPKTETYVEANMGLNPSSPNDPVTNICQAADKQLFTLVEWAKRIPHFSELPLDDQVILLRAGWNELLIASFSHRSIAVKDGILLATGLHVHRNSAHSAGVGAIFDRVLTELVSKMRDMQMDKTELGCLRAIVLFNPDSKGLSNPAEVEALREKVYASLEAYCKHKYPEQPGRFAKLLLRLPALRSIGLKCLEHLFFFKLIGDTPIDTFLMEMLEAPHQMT
How it was run: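 HepG2 cells transiently transfected with GAL4-UAS reporter units and chimeric RXRa-Gal4 protein, treated 24 h. Reporter mRNA measured by RT-PCR, fluorescent labelling, HpaI digestion and capillary electrophoresis. Induction fitted against DMSO.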

[6] = BSK_3C_Proliferation: Cell Proliferation Assessment in the BioMAP Diversity Plus: 3C Assay (AID 2283006; active = hit-call score of the fitted dose curve at least 0.9, where 1 is the maximum; inactive = score below 0.9;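 for AC50: potency may reflect either rise or fall in cell number versus DMSO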); details: primary human endothelial cells (HUVEC)
How it was run: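 Subconfluent HUVEC (3C system) cultured with chemical; relative cell number read at 48 h by sulforhodamine B total-protein staining (0.1% SRB after 10% TCA fixation, 560 nm). Bidirectional fit relative to DMSO.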

[7] = biological target: human Thyroid Receptor alpha (THRa1), THRA (gene 7067) (UniProt P10827); assay: ATG_THRa1_TRANS: Attagene TRANS-FACTORIAL HepG2 Assay for human Thyroid Receptor alpha (THRa1) (AID 2283014)
human Thyroid Receptor alpha (THRa1), THRA (gene 7067), sequence (P10827 whole entry, looked up, the tested form may be a part): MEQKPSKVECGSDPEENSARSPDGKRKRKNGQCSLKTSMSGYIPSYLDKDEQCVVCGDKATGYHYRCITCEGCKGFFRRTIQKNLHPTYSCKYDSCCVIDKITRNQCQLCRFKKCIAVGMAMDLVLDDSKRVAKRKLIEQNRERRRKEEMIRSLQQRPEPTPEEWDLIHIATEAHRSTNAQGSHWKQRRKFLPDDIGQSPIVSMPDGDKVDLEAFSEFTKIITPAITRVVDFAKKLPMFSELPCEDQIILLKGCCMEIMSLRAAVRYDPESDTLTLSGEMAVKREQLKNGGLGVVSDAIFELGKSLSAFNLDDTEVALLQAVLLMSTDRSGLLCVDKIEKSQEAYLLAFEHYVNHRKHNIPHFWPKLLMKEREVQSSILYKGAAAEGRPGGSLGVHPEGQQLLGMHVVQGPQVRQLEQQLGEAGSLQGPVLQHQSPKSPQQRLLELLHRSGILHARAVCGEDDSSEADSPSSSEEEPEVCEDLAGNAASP
How it was run: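 Transcripts from GAL4-UAS-driven reporters, measured after 24 h compound exposure by RT-PCR plus capillary electrophoresis of 6-FAM-labeled fragments, were fitted for gain of signal relative to DMSO. Cells: transiently transfected HepG2 expressing NR-Gal4 chimeras.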

[8] = biological target: human Retinoic Acid Receptor gamma (RARg), RARG (gene 5916) (UniProt P13631); assay: ATG_RARg_TRANS: Attagene TRANS-FACTORIAL HepG2 Assay for human Retinoic Acid Receptor gamma (RARg) (AID 2283009)
human Retinoic Acid Receptor gamma (RARg), RARG (gene 5916), sequence (P13631 whole entry, looked up, the tested form may be a part): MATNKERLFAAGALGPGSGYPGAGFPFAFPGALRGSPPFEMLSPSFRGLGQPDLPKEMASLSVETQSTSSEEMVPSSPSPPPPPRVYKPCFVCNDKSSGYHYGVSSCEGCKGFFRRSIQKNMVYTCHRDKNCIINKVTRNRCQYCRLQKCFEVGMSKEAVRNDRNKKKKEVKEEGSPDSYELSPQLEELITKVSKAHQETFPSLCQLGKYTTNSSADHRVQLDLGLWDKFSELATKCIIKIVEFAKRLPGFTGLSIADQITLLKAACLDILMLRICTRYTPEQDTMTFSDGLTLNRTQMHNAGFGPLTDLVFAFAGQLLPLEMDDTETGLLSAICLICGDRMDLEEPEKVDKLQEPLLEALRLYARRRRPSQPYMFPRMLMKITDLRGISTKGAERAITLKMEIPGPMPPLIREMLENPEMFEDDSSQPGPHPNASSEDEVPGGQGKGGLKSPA
How it was run: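 HepG2 transiently transfected with GAL4-UAS reporter units and chimeric NR-Gal4 constructs; 24 h compound exposure. Reporter mRNA quantified by RT-PCR, FAM labeling, HpaI digestion and capillary electrophoresis; gain-of-signal versus DMSO.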

## CC(=O)OCCC(C)C
[1]
  outcome: inactive
[2]
  outcome: inactive

## CC(C)=CCCC(C)=CC=O
[1]
  outcome: inactive
[3]
  AC50: 21 µM (active)
[4]
  AC50: 4.42 µM (active)
[5]
  outcome: inactive
[2]
  outcome: inactive

## COc1ccc2sc(C(=O)Nc3nnn[nH]3)c(OC(C)C)c2c1
[1]
  AC50: 26.4 µM (active)
[3]
  AC50: 22.9 µM (active)
[5]
  outcome: inactive
[2]
  outcome: inactive

## Cn1c(=O)cc(Oc2ccc(F)cc2F)c2cnc(NCC(C)(C)O)nc21
[1]
  outcome: inactive
[6]
  outcome: inactive
[3]
  AC50: 6.3 µM (active)
[5]
  outcome: inactive
[2]
  outcome: inactive
[7]
  outcome: inactive

## Oc1ccc2c(c1)-c1ccccc1C2
[1]
  outcome: inactive
[3]
  outcome: inactive
[4]
  outcome: inactive
[8]
  outcome: inactive
[5]
  outcome: inactive
[2]
  AC50: 26.2 µM (active)
[7]
  outcome: inactive

## COCCOc1cc2cc(C(=O)NC3CCN(C(C)C)CC3)n(CC(=O)Nc3ccc(Cl)cn3)c2cn1
[1]
  outcome: inactive
[6]
  outcome: inactive
[4]
  outcome: inactive
[8]
  outcome: inactive
[5]
  outcome: inactive
[2]
  outcome: inactive

## Nc1nc2ncc(CNc3ccc(C(=O)N[C@@H](CCC(=O)O)C(=O)O)cc3)nc2c(=O)[nH]1
[1]
  outcome: inactive
[6]
  outcome: inactive
[5]
  outcome: inactive
[7]
  outcome: inactive

## On1ccccc1=S
[1]
  AC50: 24 µM (active)
[6]
  AC50: 4.91 µM (active)
[5]
  outcome: inactive
[7]
  outcome: inactive

## CCC(C)(C)C(=O)O[C@H]1C[C@@H](C)C=C2C=C[C@H](C)[C@H](CC[C@@H]3C[C@@H](O)CC(=O)O3)[C@H]21
[1]
  outcome: inactive
[3]
  outcome: inactive
[8]
  outcome: inactive
[5]
  outcome: inactive

## CC(C)CC(C)(O)C#CC(C)(O)CC(C)C (centres undefined)
[1]
  outcome: inactive
[6]
  outcome: inactive
[8]
  outcome: inactive
[5]
  outcome: inactive
[2]
  outcome: inactive
[7]
  outcome: inactive

## COc1cccc(-c2ccc(/C=C\CN3CCCCCC3)cc2Cl)c1
[1]
  AC50: 33.5 µM (active)
[3]
  outcome: inactive
[5]
  outcome: inactive
[7]
  outcome: inactive

## CC/C(=C\C(=N/O)C(N)=O)C(C)[N+](=O)[O-] (centres undefined)
[1]
  outcome: inactive
[3]
  AC50: 28.1 µM (active)
[5]
  outcome: inactive

## CCCCCCCCCCCCc1ccccc1
[1]
  outcome: inactive
[6]
  outcome: inactive
[3]
  outcome: inactive
[5]
  outcome: inactive
[2]
  AC50: 61.2 µM (active)

## O=c1n(CC2CO2)c(=O)n(CC2CO2)c(=O)n1CC1CO1 (centres undefined)
[1]
  outcome: inactive
[3]
  outcome: inactive
[7]
  outcome: inactive

## CC[C@H](C)C(=O)O[C@H]1C[C@@H](C)C=C2C=C[C@H](C)[C@H](CC[C@@H]3C[C@@H](O)CC(=O)O3)[C@H]21
[1]
  AC50: 36.8 µM (active)
[3]
  outcome: inactive
[2]
  outcome: inactive

## COC(=O)CC(=O)OC
[1]
  outcome: inactive
[6]
  outcome: inactive
[5]
  outcome: inactive

## CCOc1cccc(-n2cc(C(=O)N3CCN(c4cc(C(=O)O)c5ccccc5c4)CC3)nc2-c2ccc(C)cc2)c1
[1]
  AC50: 29.7 µM (active)
[3]
  AC50: 7.92 µM (active)
[5]
  outcome: inactive
[7]
  outcome: inactive

## CC(=O)OC[C@H]1O[C@@](COC(C)=O)(O[C@H]2O[C@H](COC(C)=O)[C@@H](OC(C)=O)[C@H](OC(C)=O)[C@H]2OC(C)=O)[C@@H](OC(C)=O)[C@@H]1OC(C)=O
[1]
  outcome: inactive
[6]
  outcome: inactive
[5]
  outcome: inactive
[2]
  outcome: inactive

## CCCCCCc1ccc(O)cc1O
[6]
  AC50: 30.2 µM (active)
[3]
  AC50: 31.2 µM (active)
[4]
  outcome: inactive
[2]
  AC50: 24.2 µM (active)

## CN(C)c1ccc(N=NS(=O)(=O)O)cc1
[1]
  outcome: inactive
[6]
  outcome: inactive
[4]
  outcome: inactive
[5]
  outcome: inactive
[2]
  outcome: inactive
[7]
  outcome: inactive

## CCOCCOCCOCCO
[1]
  outcome: inactive
[6]
  outcome: inactive
[3]
  outcome: inactive
[5]
  outcome: inactive
[7]
  outcome: inactive

## Cn1c(=O)c2c(ncn2C)n(C)c1=O
[1]
  outcome: inactive
[6]
  outcome: inactive
[5]
  outcome: inactive
[2]
  outcome: inactive

## CCc1cc(SCc2sc(-c3ccc(C(F)(F)F)cc3)nc2CN2CCN(c3ccc(OC)cc3)CC2)ccc1OCC(=O)O
[1]
  AC50: 29.9 µM (active)
[3]
  AC50: 0.0352 µM (active)
[4]
  AC50: 4.69 µM (active)
[8]
  outcome: inactive
[5]
  outcome: inactive

## CCn1nc(Cc2ccccc2)cc1C1CCN(C[C@H]2C[C@H](N(C)[C@@H](C(=O)O)C(C)C)C[C@@H]2c2cccc(F)c2)CC1
[1]
  outcome: inactive
[3]
  outcome: inactive

## CC1(C)C(=O)N(Br)C(=O)N1Br
[1]
  outcome: inactive
[6]
  outcome: inactive
[2]
  outcome: inactive

## CCCC(=O)OCC
[1]
  outcome: inactive
[6]
  outcome: inactive
[3]
  outcome: inactive
[2]
  outcome: inactive

## C=CC(=C)CCC=C(C)C
[1]
  outcome: inactive
[3]
  AC50: 100 µM (active)
[4]
  outcome: inactive
[2]
  outcome: inactive

## COc1ccc(-n2nc(C(F)F)cc2-c2ccc(S(C)=O)cc2)cc1 (centres undefined)
[1]
  outcome: inactive
[3]
  outcome: inactive
[8]
  outcome: inactive
[5]
  outcome: inactive
[2]
  outcome: inactive
